Data reported in the supplement of paper PMC11006884.
The full data set covers some 6,500 targets. This sample favours those with a hit. About 2% of all pairs of compound and target were hits.

Compound: COC(=O)C#Cc1ccccc1 [methyl 3-phenylpropiolate]
Experiment: log2 ratio of iodoacetamide-alkyne labeling of the cysteine site, DMSO over compound (competition); higher = stronger covalent engagement of the cysteine by the compound, active = 1 or more
Conditions: 500 µM; treatment time 1 h; system: HEK293T cell lysate
How it was run: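 HEK293T lysate (2 mg/mL) was treated with DMSO or electrophile (500 µM, 1 h, ambient temperature), then iodoacetamide alkyne (1 h), clicked to sCIP-TMT reagents, pooled, trypsin-digested overnight at 37 °C, streptavidin-enriched and acid-eluted. Peptides were run on Orbitrap Eclipse LC-MS/MS with FAIMS and quantified in FragPipe. The log2 competition ratio per cysteine is mean control-channel over mean compound-channel reporter intensity. Duplicate channels and three replicates were used, and cysteines quantified in only one replicate were excluded.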

UniProt Q9P2E9, sequence (Q9P2E9 whole entry, looked up): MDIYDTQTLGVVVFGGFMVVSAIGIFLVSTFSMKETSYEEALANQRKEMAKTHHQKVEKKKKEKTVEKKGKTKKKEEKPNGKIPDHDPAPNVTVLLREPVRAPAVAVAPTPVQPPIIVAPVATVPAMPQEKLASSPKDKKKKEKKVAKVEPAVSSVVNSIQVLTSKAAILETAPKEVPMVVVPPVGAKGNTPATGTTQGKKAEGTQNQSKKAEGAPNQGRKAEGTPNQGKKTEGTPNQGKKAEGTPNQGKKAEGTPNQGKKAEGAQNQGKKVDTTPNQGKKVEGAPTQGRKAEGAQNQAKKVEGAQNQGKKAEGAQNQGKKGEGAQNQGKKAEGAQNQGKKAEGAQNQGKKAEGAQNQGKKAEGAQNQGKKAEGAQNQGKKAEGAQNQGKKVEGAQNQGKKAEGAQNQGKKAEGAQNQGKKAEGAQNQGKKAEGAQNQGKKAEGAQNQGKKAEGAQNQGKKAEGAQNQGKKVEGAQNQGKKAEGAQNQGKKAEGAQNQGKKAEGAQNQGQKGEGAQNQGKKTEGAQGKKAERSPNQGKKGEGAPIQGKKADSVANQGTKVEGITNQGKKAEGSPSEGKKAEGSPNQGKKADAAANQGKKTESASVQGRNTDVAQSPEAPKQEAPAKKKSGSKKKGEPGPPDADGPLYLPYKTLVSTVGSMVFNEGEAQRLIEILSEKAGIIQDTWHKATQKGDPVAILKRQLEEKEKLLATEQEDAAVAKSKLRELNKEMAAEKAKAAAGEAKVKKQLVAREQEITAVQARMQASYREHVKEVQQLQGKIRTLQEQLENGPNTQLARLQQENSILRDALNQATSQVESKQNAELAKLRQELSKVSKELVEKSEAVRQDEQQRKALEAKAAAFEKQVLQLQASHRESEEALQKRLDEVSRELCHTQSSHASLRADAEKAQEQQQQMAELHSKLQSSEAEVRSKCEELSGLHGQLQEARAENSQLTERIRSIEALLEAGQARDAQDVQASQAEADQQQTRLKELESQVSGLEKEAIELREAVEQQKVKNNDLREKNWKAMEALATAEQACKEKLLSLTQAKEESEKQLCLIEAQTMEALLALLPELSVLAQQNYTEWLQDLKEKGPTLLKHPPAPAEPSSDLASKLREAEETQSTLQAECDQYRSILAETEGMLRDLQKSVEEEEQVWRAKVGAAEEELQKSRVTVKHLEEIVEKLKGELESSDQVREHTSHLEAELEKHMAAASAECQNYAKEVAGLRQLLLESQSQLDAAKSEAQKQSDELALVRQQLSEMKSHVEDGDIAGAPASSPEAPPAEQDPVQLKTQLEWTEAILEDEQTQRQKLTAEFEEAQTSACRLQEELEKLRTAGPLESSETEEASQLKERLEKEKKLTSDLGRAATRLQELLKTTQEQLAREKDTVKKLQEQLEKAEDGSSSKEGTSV
UniProt Q9NZB2, sequence (Q9NZB2 whole entry, looked up): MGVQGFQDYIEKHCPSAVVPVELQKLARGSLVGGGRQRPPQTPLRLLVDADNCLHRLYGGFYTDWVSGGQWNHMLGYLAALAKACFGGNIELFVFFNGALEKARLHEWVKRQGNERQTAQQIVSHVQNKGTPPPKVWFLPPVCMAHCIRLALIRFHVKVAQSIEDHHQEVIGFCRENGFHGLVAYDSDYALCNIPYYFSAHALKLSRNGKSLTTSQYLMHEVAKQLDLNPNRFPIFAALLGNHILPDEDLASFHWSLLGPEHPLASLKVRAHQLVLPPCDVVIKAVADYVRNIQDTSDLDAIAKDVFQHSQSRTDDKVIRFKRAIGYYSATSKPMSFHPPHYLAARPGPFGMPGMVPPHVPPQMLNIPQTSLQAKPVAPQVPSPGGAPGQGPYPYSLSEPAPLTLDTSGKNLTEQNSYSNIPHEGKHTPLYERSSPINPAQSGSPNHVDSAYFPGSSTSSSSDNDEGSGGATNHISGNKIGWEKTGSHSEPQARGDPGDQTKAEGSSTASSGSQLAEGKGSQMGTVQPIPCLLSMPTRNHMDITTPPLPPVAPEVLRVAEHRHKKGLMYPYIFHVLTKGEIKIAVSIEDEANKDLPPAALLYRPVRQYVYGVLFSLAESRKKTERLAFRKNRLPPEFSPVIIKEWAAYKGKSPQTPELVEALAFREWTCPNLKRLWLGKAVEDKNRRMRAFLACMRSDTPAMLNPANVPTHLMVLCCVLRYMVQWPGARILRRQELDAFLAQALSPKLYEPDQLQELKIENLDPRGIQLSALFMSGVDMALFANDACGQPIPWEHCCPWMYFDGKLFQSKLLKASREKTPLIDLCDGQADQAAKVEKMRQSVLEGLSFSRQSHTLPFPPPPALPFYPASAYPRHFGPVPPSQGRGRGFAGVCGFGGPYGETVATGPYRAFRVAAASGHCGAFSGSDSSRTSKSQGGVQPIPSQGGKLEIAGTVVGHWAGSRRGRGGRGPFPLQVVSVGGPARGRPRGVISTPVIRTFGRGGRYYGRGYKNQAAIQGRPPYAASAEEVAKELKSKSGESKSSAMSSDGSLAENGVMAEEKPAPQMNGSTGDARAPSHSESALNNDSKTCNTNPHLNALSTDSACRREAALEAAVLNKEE
UniProt Q9P258, sequence (Q9P258 whole entry, looked up): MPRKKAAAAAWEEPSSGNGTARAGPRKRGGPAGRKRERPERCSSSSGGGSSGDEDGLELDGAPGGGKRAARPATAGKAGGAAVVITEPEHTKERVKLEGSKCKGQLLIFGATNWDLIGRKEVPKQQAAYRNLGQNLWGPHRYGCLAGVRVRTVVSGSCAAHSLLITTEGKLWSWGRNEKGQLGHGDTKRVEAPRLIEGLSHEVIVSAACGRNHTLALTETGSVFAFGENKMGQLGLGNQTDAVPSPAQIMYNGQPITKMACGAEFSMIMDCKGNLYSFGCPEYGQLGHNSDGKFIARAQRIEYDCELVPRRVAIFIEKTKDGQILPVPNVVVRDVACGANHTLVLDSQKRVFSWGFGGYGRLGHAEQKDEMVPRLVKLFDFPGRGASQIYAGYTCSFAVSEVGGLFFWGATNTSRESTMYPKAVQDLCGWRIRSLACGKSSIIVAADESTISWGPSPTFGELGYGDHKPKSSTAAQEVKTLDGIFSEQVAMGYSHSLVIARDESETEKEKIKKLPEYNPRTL
UniProt Q9H694, sequence (Q9H694 whole entry): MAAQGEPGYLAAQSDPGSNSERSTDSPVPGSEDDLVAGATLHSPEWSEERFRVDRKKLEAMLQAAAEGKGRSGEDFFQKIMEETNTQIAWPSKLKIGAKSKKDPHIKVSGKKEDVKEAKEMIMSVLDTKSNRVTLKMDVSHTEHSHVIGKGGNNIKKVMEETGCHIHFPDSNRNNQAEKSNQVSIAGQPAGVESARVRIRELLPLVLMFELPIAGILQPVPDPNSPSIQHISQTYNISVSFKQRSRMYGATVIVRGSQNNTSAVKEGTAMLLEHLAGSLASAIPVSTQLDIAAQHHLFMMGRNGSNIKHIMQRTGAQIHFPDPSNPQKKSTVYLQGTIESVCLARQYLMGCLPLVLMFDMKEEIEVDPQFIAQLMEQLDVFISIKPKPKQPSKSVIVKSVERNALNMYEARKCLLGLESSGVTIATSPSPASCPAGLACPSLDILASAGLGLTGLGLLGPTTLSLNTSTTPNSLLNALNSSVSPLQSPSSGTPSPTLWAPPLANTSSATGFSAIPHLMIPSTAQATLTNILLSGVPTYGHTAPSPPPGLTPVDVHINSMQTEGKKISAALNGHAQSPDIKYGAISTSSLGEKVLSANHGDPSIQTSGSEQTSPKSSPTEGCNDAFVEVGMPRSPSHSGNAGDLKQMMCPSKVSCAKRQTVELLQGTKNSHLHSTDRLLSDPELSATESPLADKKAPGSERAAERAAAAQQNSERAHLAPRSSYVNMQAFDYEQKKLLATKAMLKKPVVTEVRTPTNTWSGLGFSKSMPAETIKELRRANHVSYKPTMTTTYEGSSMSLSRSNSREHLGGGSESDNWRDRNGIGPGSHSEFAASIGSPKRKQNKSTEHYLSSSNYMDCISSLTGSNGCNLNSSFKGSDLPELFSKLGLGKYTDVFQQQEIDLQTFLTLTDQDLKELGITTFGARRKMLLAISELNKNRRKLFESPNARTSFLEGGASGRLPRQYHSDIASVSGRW
UniProt Q9UGV2, sequence (Q9UGV2 whole entry, looked up): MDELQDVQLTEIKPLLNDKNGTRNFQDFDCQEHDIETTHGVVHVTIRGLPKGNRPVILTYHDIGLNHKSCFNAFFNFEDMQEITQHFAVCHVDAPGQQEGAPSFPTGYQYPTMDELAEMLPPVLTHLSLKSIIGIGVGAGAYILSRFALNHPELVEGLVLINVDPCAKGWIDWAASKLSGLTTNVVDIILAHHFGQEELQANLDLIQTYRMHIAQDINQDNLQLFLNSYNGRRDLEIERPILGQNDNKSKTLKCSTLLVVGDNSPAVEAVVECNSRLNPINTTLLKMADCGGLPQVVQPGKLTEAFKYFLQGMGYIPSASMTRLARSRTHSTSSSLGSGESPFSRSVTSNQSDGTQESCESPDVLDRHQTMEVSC
UniProt Q9H2U2, sequence (Q9H2U2 whole entry, looked up): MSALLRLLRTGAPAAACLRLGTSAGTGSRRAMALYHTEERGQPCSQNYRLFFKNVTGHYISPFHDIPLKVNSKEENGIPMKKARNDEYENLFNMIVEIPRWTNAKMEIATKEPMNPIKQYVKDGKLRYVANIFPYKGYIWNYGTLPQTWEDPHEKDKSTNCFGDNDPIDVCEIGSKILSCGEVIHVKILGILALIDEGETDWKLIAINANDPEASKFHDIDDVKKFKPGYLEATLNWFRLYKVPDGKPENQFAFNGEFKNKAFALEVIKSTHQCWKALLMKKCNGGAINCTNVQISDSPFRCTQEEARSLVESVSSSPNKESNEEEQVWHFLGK
UniProt Q9NR31, sequence (Q9NR31 whole entry, looked up): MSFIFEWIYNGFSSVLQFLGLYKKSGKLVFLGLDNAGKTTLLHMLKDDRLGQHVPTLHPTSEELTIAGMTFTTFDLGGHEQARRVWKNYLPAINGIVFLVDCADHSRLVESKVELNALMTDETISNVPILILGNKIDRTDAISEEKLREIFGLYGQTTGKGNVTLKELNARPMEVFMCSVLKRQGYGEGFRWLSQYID

With SAR1A C178 (UniProt Q9NR31) as the target, how does the “log2 ratio of iodoacetamide-alkyne labeling” value (“log2 ratio” for short) read?
The value was 0.0354 (inactive).

With CTSZ C92 (UniProt Q9UBR2) as the target, how does the “log2 ratio” value read?
The value was -0.349 (inactive).

How did the “log2 ratio” value turn out when RRBP1 C892 (UniProt Q9P2E9) was run?
The value was 0.291 (inactive).

How did the “log2 ratio” value turn out when MAGED2 C516 (UniProt Q9UNF1) was run?
The value was 0.293 (inactive).

How did the “log2 ratio” value turn out when NDRG3 C290 (UniProt Q9UGV2) was run?
Its value is -0.105 (inactive).

For NUDT5 C76 (UniProt Q9UKK9), which “log2 ratio” value is on record?
Its value is 0.157 (inactive).

How did the “log2 ratio” value turn out when TNKS1BP1 C1324 (UniProt Q9C0C2) was run?
Its value is 1.18 (active).

For UniProt Q9NV64_C29, which “log2 ratio” value is on record?
Its value is 1.11 (active).

UniProt Q9NW64_C24 was tested. Which “log2 ratio” value did it give?
Its value is 0.351 (inactive).

ASPSCR1 C225 (UniProt Q9BZE9) was tested. Which “log2 ratio” value did it give?
Its value is 1.02 (active).

With DDX56 C286 (UniProt Q9NY93) as the target, how does the “log2 ratio” value read?
The value was 0.51 (inactive).

For UniProt Q9NSY1_C912, which “log2 ratio” value is on record?
The value was 0.827 (inactive).

Which “log2 ratio” value does the source give for RCC2 C428 (UniProt Q9P258) here?
Its value is 0.696 (inactive).

RACGAP1 C419 (UniProt Q9H0H5) was tested. Which “log2 ratio” value did it give?
Its value is 0.303 (inactive).

How did the “log2 ratio” value turn out when UniProt Q9UBD5_C159 was run?
Its value is 1.13 (active).

How did the “log2 ratio” value turn out when FANCI C56 (UniProt Q9NVI1) was run?
The value was 0.281 (inactive).

With UniProt Q9Y3B4_C83 as the target, how does the “log2 ratio” value read?
The value was 0.2 (inactive).

For MYO6 C1236 (UniProt Q9UM54), which “log2 ratio” value is on record?
The value was 0.0604 (inactive).

For BICC1 C621 (UniProt Q9H694), which “log2 ratio” value is on record?
The value was 0.525 (inactive).

For XPO4 C1149 (UniProt Q9C0E2), which “log2 ratio” value is on record?
The value was 0.048 (inactive).

How did the “log2 ratio” value turn out when AIM1 C976 (UniProt Q9Y4K1) was run?
The value was 0.347 (inactive).

How did the “log2 ratio” value turn out when CHORDC1 C5 (UniProt Q9UHD1) was run?
The value was -0.0481 (inactive).

With UniProt Q9Y2D5_C296 as the target, how does the “log2 ratio” value read?
The value was 0.394 (inactive).

BRD7 C338 (UniProt Q9NPI1) was tested. Which “log2 ratio” value did it give?
Its value is 1.01 (active).

MDN1 C172 (UniProt Q9NU22) was tested. Which “log2 ratio” value did it give?
Its value is 0.0689 (inactive).

MRPS7 C152 (UniProt Q9Y2R9) was tested. Which “log2 ratio” value did it give?
The value was -0.102 (inactive).

PPA2 C161 (UniProt Q9H2U2) was tested. Which “log2 ratio” value did it give?
Its value is -0.42 (inactive).

Which “log2 ratio” value does the source give for UniProt Q9UPN4_C218 here?
Its value is 0.212 (inactive).

Which “log2 ratio” value does the source give for MDN1 C271 (UniProt Q9NU22) here?
The value was 0.728 (inactive).

UniProt Q9BVS4_C449 was tested. Which “log2 ratio” value did it give?
The value was 1.18 (active).

How did the “log2 ratio” value turn out when UniProt Q9Y312_C156 was run?
Its value is 0.41 (inactive).

With AK6 C53 (UniProt Q9Y3D8) as the target, how does the “log2 ratio” value read?
Its value is 0.109 (inactive).

Which “log2 ratio” value does the source give for LARS C573 (UniProt Q9P2J5) here?
Its value is 0.342 (inactive).

Which “log2 ratio” value does the source give for UniProt Q9P260_C624 here?
Its value is 0.299 (inactive).

How did the “log2 ratio” value turn out when ACTR6 C339 (UniProt Q9GZN1) was run?
The value was 0.248 (inactive).

With ANAPC1 C1412 (UniProt Q9H1A4) as the target, how does the “log2 ratio” value read?
Its value is 0.0508 (inactive).

Which “log2 ratio” value does the source give for LARS C554 (UniProt Q9P2J5) here?
Its value is 1.74 (active).

How did the “log2 ratio” value turn out when NAT10 C486 (UniProt Q9H0A0) was run?
Its value is 0.0616 (inactive).

FAM120A C279 (UniProt Q9NZB2) was tested. Which “log2 ratio” value did it give?
Its value is -0.00137 (inactive).

With SAE1 C214 (UniProt Q9UBE0) as the target, how does the “log2 ratio” value read?
The value was 0.502 (inactive).
